PfHsp90 set2 = growth inhibition of PfHsp90-expressing yeast, primary screen, antimalarial PfHsp90 inhibitor project, S. cerevisiae, BacTiter-Glo luminescence, single point, set 2; BacTiter-Glo ATP, 48 h; yeast lacking PDR1 and PDR3 efflux regulators; inhibition, % at 9.4 µM; hit rate 0.32% among 310,000; AID 504621, 2011;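 active = every replicate shows inhibition above about 80%, whatever the replicate mean, limit read from the data; inconclusive = mean inhibition reaches the set limit but some replicate falls short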
tim10-1 inh = growth inhibitors of tim10-1 mutant yeast, primary screen, luminescence, uHTS | hit rate 2.2% among 330,000 | AID 463190, 2010 | S. cerevisiae tim10-1 ts strain growth, BacTiter-Glo, 24 h | inhibition, % at 20 µM;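 active = inhibition of at least 40%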;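 note: mutant grown at 25 °C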
tim23-1 inh = growth inhibitors of tim23-1 mutant yeast, primary screen, luminescence, uHTS. inhibition, % at 20 µM. S. cerevisiae tim23-1 growth, BacTiter-Glo luminescence, 24 h. hit rate 1.3% among 330,000. AID 463212, 2010;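 active = growth inhibition of the mutant yeast at or above 50%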;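 note: temperature-sensitive mutant grown at 25 °C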
Calb FLC = C. albicans growth inhibition with fluconazole, primary screen, CaCi-2 strain, Alamar Blue fluorescence | C. albicans CaCi-2 (fluconazole-resistant clinical isolate) + fluconazole, 48 h | growth inhibition, % (no concentration beside the values) | hit rate 0.57% among 300,000 | AID 1979, 2009;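 active = growth inhibition above about 58% in most replicates, limit read from the data, passing the limit was not always enough; inconclusive = exactly half the replicates above a set limit; inactive = most replicates below a set limit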;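 note: all wells also contain fluconazole at 8 µg/ml as a sub-toxic cotreatment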
SKKanGAS inh = S. pyogenes SKKanGAS growth inhibitors in kanamycin, primary screen, streptokinase expression inhibitor project, SKKanGAS strain, BacTiter-Glo luminescence. hit rate 1.3% among 300,000. 6 h. AID 1662, 2009. inhibition, % at 7.5 µM;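 active = mean replicate score, as percent of positive control median, at least 50; inconclusive = mean below 50 but one replicate at or above 50; inactive = mean and every replicate below 50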;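 note: strain carries kanamycin resistance gene driven by streptokinase promoter and grows in 40 µg/ml kanamycin; loss of luminescence reflects streptokinase promoter inhibition or plain growth inhibition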
TIM10 inh = growth inhibitors of isogenic TIM10 control yeast, primary screen, counter-screen for tim10-1 yeast inhibitor project, luminescence, uHTS; hit rate 1.4% among 330,000; AID 463195, 2010; inhibition, % at 10 µM; S. cerevisiae TIM10 strain growth, BacTiter-Glo luminescence, 24 h;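 active = inhibition of 40% or more at the single tested concentration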;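 note: wild-type TIM10 isogenic control strain grown at permissive 25 °C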
tim10-1 confirm = growth inhibitors of tim10-1 mutant yeast, confirmation, single concentration, luminescence, S. cerevisiae; shares compounds with tim10-1 inh; S. cerevisiae tim10-1 ts strain growth, BacTiter-Glo, 24 h; inhibition, % at 20 µM; hit rate 56% among 7,400; AID 463213, 2010;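 active = inhibition of yeast growth at or above a set limit in either of two repeat tests at 20 µM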;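 note: tim10-1 mutant grown at permissive 25 °C to find synthetic lethal compounds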
A number is an active result; . = inactive; ? = inconclusive; / = not tested or not shown. Hits are enriched below; roughly 4.7% of the tested compounds scored in any of these assays.

SMILES	PfHsp90 set2	tim10-1 inh	tim23-1 inh	Calb FLC	SKKanGAS inh	TIM10 inh	tim10-1 confirm
CC(C)c1ccc(S(=O)(=O)/N=C2/C=CC(=O)c3ccccc32)cc1	/	43	.	/	/	.	.
CSc1ccccc1NC(=O)c1cccc(S(=O)(=O)N2CCN(C)CC2)c1	.	.	.	.	.	.	/
CCc1nc(N)c(C#N)c(-c2cccn2C)c1C	.	41	.	.	.	.	.
CCCN1CCN(S(=O)(=O)c2ccc(-c3cc(C)no3)s2)CC1	.	.	.	.	.	.	/
CCN(C(=O)CN1C(=O)S/C(=C\c2cccc(OC)c2)C1=O)C1CCS(=O)(=O)C1 (stereo not given)	.	.	.	.	.	.	/
C[C@@H]1CC[C@]2(C(=O)O)CC[C@]3(C)C(=CCC4[C@@]5(C)CC[C@H](O)[C@@](C)(C(=O)O)C5CC[C@]43C)C2[C@]1(C)O (stereo not given in full)	.	.	.	/	/	.	/
COc1ccc(N2CCN(S(=O)(=O)c3cc(C)ccc3OC)CC2)cc1	.	.	.	.	.	.	/
COc1ccc(/C(N)=N/OC(=O)C2CCCCC2)cc1	.	51	.	.	.	.	31
Cc1ccc(NC(=O)CS(=O)Cc2nc(-c3ccc(C)cc3)oc2C)cc1 (stereo not given)	.	40	.	.	.	.	.
Cc1nc([N+](=O)[O-])c(Br)n1CC(=O)c1ccc(Cl)cc1	/	43	.	.	.	.	38
O=C1C(Cl)=C(Nc2ccccc2)C(=O)c2ccccc21	.	/	/	.	.	/	/
Cc1ccc(-c2nc3cnccn3c2Nc2c(C)cccc2C)o1	.	60	.	.	.	.	55
CCOC(=O)c1c(C2COc3ccccc3O2)csc1NC(=O)c1ccccc1 (stereo not given)	.	.	.	.	.	.	/
Cc1ccc(SCC(=O)OC(C)C(=O)NC2CCCCC2C)c(C)c1 (stereo not given)	.	.	.	/	/	.	/
COCCCn1nnnc1SCC(=O)N1c2ccccc2CC1C (stereo not given)	.	.	.	.	.	.	/
Cc1c(NC(=O)C(C)Oc2ccc(Br)cc2Cl)c(=O)n(-c2ccccc2)n1C (stereo not given)	.	.	.	.	.	.	/
Cc1n[nH]c(=S)n1/N=C/c1cccc(OCc2ccccc2)c1	.	41	.	.	.	.	.
C=CCN(CC=C)c1nc2ccccc2nc1C(C#N)C(=O)OC(C)C (stereo not given)	.	45	.	.	.	.	38
COc1ccccc1-n1c(-c2ccc(Cl)cc2)c[nH]c1=S	.	.	.	.	.	.	/
COc1ccc(/C(N)=N/OC(=O)CCCc2ccccc2)cc1OC	.	.	.	.	.	.	/
CCCCN(C)CCNC(=O)CN1C(=O)CSc2ccc(S(=O)(=O)N3CCCC3)cc21	.	.	.	.	.	.	/
Cc1ccc(C(=O)Nc2sc3c(c2C(=O)O)CCCCC3)o1	.	41	.	.	.	.	35
COc1ccc(Cl)cc1C(=O)NC(=S)Nc1ccccc1N1CCOCC1	.	.	.	/	.	.	/
CCCCN(Cc1ccco1)S(=O)(=O)c1ccc(-c2ccc(=O)[nH]n2)s1	.	.	.	.	.	.	/
COc1ccc(/C=C(/NC(=O)c2cccc([N+](=O)[O-])c2)C(=O)O)cc1	.	.	.	.	.	.	/
SMILES	PfHsp90 set2	tim10-1 inh	tim23-1 inh	Calb FLC	SKKanGAS inh	TIM10 inh	tim10-1 confirm
Fc1ccc(-c2nc3nc4ccccc4nc3n2Cc2ccco2)cc1	.	43.0	.	.	.	.	32.5
COc1ccc(N2CCN(c3ncnc4scc(-c5ccc(F)cc5)c34)CC2)cc1	.	.	.	.	.	.	/
O=C(CCN1C(=O)S/C(=C\c2ccccc2)C1=O)NC1CCS(=O)(=O)C1 (stereo not given)	.	.	.	.	.	.	/
CCOC(=O)C1=NN(C(=O)Cc2ccccc2)C(O)(c2ccc(Cl)cc2)C1 (stereo not given)	.	42	.	.	.	.	32
Cc1ccc(-c2csc(N(CCO)CCCn3c(C(F)(F)F)nc4ccccc43)n2)cc1	.	44	.	.	.	.	.
O=C(NNC(=S)NC(=O)C12CC3CC(CC(C3)C1)C2)c1ccncc1	.	60.2	.	102.9	107.7	.	.
c1ccc(-c2nc(CSc3n[nH]c(-c4cccs4)n3)cs2)cc1	.	42	.	.	.	.	34
Cc1cccc(-c2cc(C(=O)Nc3cccnc3)c3ccccc3n2)c1	.	40	.	.	.	.	.
C=CCSc1nc(N(CC)CC)c2sccc2n1	.	44	.	.	.	.	.
O=C(Nc1cccc(Cl)c1)Nc1cccc(Cl)c1	.	.	.	/	.	.	/
COc1ccc(C(=O)NNC(=O)C(=O)Nc2cccc3ccccc23)cc1	.	.	.	.	.	.	/
Cc1cccn2c(=O)c3cc(C(=O)NC4CCCC4)c(=N)n(Cc4ccc(F)cc4)c3nc12	.	43.2	.	.	.	.	.
Cc1ccc(C2C(C#N)=C(N)Oc3n[nH]c(-c4cccs4)c32)s1 (stereo not given)	.	45.8	.	.	.	.	.
CC1Cc2ccccc2N1C(=O)CSc1nnnn1Cc1ccccc1 (stereo not given)	.	60	.	.	.	.	45
Cc1ccc(C2CC2C(=O)NNC(=S)Nc2cccc(C)c2)cc1 (stereo not given)	/	49	.	?	.	.	.
CCOc1ccc2cc(C3CC(c4ccco4)=NN3S(=O)(=O)c3ccccc3)c(Cl)nc2c1 (stereo not given)	.	.	.	.	.	.	/
CCOC(=O)[C@H]1[C@H]2COc3ccccc3[C@@H]2N2C(=O)CN(Cc3ccc(C)cc3)C(=O)[C@@]12C	.	.	.	/	/	.	/
C/C(=N\NC(=O)c1ccoc1C)c1cccc2ccccc12	.	/	/	.	.	/	/
S=C1NC(c2cccs2)=CC(c2ccc(Br)cc2)N1 (stereo not given)	.	40.5	.	.	.	.	32.6
OCCN1CCN(CCCN2c3ccccc3Sc3ccc(Cl)cc32)CC1	.	42.6	.	/	.	.	.
COC(=O)c1ccccc1S(=O)(=O)NNC(=O)c1nn(C)c(=O)c2ccccc12	.	.	.	/	/	.	/
CCC(C)Oc1nc(C)cc(C)c1S(=O)(=O)c1ccccc1C (stereo not given)	.	44.1	.	.	.	.	.
COc1ccc(C(=O)Oc2ccc(C(=S)N3CCCC3)cc2)cc1OC	/	.	.	.	.	.	/
Cc1ccc(CNS(=O)(=O)c2ccc(-c3cnc(C4CC4)o3)cc2)cc1	.	.	.	.	.	.	/
CC(C)Cc1csc(NC(=O)C(C)C)c1C(=O)O	.	.	.	.	.	.	/
